This is an account of results in PubChem BioAssay (Tox21).

A number with no mark means an inactive call. Results filed as inconclusive are left out. Active and inactive are the calls of the source. Unless noted, calls come from the whole dose curve; as a rule, active = well fitted curve in the direction sought with a large enough effect in the repeat runs; inconclusive = weak or mixed curves; inactive = no such curve, though single readings can be large; an effect the other way counts as inactive or inconclusive.

Assay [1] can be described thus: qHTS assay to identify small molecule antagonists of the estrogen related receptor (ERR) signaling pathway from Tox21 library - cell viability counter screen (AID 1224834). Note: nearly all actives have a fitted effect of over 30% in size. In a few lines:
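ERR reporter cells were plated 6 h before compound addition, then exposed to test compounds in DMSO for 17.5 h at 37 C. Viability was read as CellTiter-Fluor fluorescence after a 30-minute incubation at 37 C.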

Assay [2] deals with Luciferin 4-monooxygenase (Photinus pyralis) (UniProt P08659). The experiment in a line: qHTS assay to identify small molecule inhibitors of firefly luciferase (AID 1224835). Note: nearly all actives have a fitted effect of over 25% in size. In outline:
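Inhibition of purified Photinus luciferase is measured by luminescence. Substrate levels (D-luciferin, ATP) sit at their KM values. Each compound is tested in a concentration series.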

A short description of assay [3]: qHTS assay to identify small molecule agonists of the constitutive androstane receptor (CAR) signaling pathway - cell viability counter screen (AID 1224836). Note: nearly all actives have a fitted effect of over 45% in size. In a few lines:
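Viability read-out: CellTiter-Fluor fluorescence after 23 h compound exposure at 37 C/5% CO2 in double-stable HepG2-CYP2B6-hCAR cells, with PK11195 present at 0.75 uM final; compounds tested in 15-point titration.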

The nature of assay [4]: qHTS assay to identify small molecule antagonists of the constitutive androstane receptor (CAR) signaling pathway - cell viability counter screen (AID 1224837). Note: nearly all actives have a fitted effect of over 45% in size. In outline:
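HepG2 cells stably expressing hCAR and a CYP2B6-2.2kb reporter were plated and pre-incubated 4 hr at 37 C/5% CO2, then given compounds at 15 concentrations plus 50 nM CITCO (final). After 23 hr, viability was read by CellTiter-Fluor fluorescence.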

In assay [5] the target is Nuclear receptor subfamily 1 group I member 3 (Homo sapiens) (UniProt Q14994). The experiment in a line: qHTS assay to identify small molecule antagonists of the constitutive androstane receptor (CAR) signaling pathway (AID 1224838). Note: nearly all actives have a fitted effect of over 40% in size. In outline: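 HepG2 cells stably co-transfected with hCAR and a CYP2B6-2.2kb luciferase reporter were seeded 4 h before compound addition at 15 concentrations. Cells were stimulated with 50 nM CITCO (final) for 24 h at 37 C; luciferase luminescence was then read.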
Sequence of Nuclear receptor subfamily 1 group I member 3 (Homo sapiens) (Q14994 whole entry, looked up): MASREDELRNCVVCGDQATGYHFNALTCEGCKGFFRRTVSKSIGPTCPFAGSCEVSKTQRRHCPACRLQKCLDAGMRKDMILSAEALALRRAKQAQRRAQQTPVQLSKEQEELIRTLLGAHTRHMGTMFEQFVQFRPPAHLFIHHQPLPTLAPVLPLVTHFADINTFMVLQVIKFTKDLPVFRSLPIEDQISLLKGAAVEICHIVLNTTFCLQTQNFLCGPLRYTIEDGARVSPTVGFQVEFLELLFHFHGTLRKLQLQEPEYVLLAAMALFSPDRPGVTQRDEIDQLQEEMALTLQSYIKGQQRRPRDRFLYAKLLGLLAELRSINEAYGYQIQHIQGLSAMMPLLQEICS

The nature of assay [6]: qHTS assay to identify small molecule antagonists of the estrogen related receptor signaling pathway with the pleiotropic PPARgamma coactivator (PGC) from Tox21 10K library - cell viability counter screen (AID 1224840; active = well fitted cell-killing curve with a large enough effect in the repeat runs, not every such curve was filed as active; note: nearly all actives have a fitted effect of over 40% in size). In outline:
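PGC/ERR cells were seeded at 2,000 cells/well and left 6 hours at 37 C/5% CO2 before pin-tool addition of compounds in DMSO. After 17.5 hours at 37 C, CellTiter-Fluor was added and fluorescence read 30 minutes later.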

Assay [7] can be described thus: qHTS assay to identify small molecule antagonists of the estrogen related receptor signaling pathway with the pleiotropic PPARgamma coactivator (PGC) from Tox21 10K library (AID 1224841; call rule not given here; note: actives are mostly falling curves and most rising ones were filed inactive; nearly all actives have a fitted effect of over 50% in size). In outline:
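PGC/ERR reporter cells were seeded at 2,000 cells/well and held 6 hours at 37 C/5% CO2 before pin-tool addition of compounds in DMSO. After 18 hours at 37 C, One-Glo was added and luminescence read after 30 minutes at room temperature.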

The nature of assay [8]: qHTS assay to identify small molecule agonists of the estrogen related receptor signaling pathway with the pleiotropic PPARgamma coactivator (PGC) from Tox21 10K library (AID 1224842). Note: nearly all actives have a fitted effect of over 15% in size. In a few lines:
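Luminescence from One-Glo (30 min, room temperature) measured after PGC/ERR cells had 18 h at 37 C with pinned compound (23 nL in DMSO). Cells had been seeded at 2,000 per well and pre-incubated 6 h.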

Assay [9] has as its target Thyrotropin receptor (Homo sapiens) (UniProt P16473). The experiment in a line: qHTS assay to identify small molecule agonists of the thyroid stimulating hormone receptor (TSHR) signaling pathway (AID 1224843; calls by dose curve; note: nearly all actives have a fitted effect of over 45% in size). In a few lines:
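Screening of the Tox21 10K collection used HEK293 cells engineered with TSHR at 800 cells per well. After a 30-min room-temperature compound exposure, HTRF cAMP reagents were added and fluorescence recorded 1 h later.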

Assay [10] is described as follows: qHTS assay to identify small molecule agonists of the hypoxia (HIF-1) signaling pathway (AID 1224846; active = well fitted activation curve with a large enough effect in the signal ratio in the repeat runs, not every such curve was filed as active; the % refers to the signal ratio). In a few lines: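 HRE-bla ME-180 cells (beta-lactamase reporter under hypoxia response element) were plated at 2,000 cells/well in medium with 0.5% dialyzed FBS, rested 5 hrs, then given compounds in DMSO for 17 hrs at 37C, 5% CO2. Reporter induction was read with CCF4-AM FRET substrate.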

Assay [11] is described as follows: qHTS assay to identify small molecule antagonists of the estrogen related receptor (ERR) signaling pathway from Tox21 library (AID 1224848). Note: nearly all actives have a fitted effect of over 50% in size. Note: potency is the fitted concentration of half-maximal effect. In outline:
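Antagonist-mode screen of the Tox21 10K library in an NTP-provided ERR reporter cell line; 18 h compound exposure at 37 C, luminescence measured with ONE-Glo.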

Assay [12] in a line: qHTS assay to identify small molecule agonists of the estrogen related receptor (ERR) signaling pathway from Tox21 library (AID 1224849; calls by dose curve; note: nearly all actives have a fitted effect of over 15% in size). The following applies: ERR reporter cell line, ONE-Glo luciferase, 18 h; at 92.4 µM (top of the series) unless noted. In a few lines: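 ERR reporter cell line (NTP) seeded, rested 6 h at 37 C/5% CO2, then pinned with Tox21 compounds in DMSO. After 18 h at 37 C, ONE-Glo luciferase luminescence was read following 30 min at room temperature.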

Assay [13] in a line: qHTS RealTime-Glo MT Cell Viability Assay in HepG2 cells - 24 hour (AID 1224867). Note: nearly all actives have a fitted effect of over 50% in size. In a few lines: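 HepG2 cells were seeded at 600 cells/well together with NanoLuc luciferase and a cell-permeant prosubstrate, preincubated 5 h at 37 C/5% CO2, then pin-dosed with compounds in DMSO. Nonlytic luminescence from viable cells was read at each time point.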
Assay [14] can be described thus: A CellTox Green Cytotoxicity Assay to monitor cytotoxicity in HEK293 cells - 0 hour (AID 1224869). Note: nearly all actives have a fitted effect of over 50% in size. In a few lines:
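HEK293 cells premixed with CellTox Green dye were seeded at 600 cells/well and left 5 h at 37 C/5% CO2 before pin transfer of 23 nL compound in DMSO. Fluorescence from dye bound to dead-cell DNA was read during 40 h treatment.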

Assay [15] in a line: qHTS RealTime-Glo MT Cell Viability Assay in HepG2 cells - 40 hour (AID 1224870). Note: nearly all actives have a fitted effect of over 50% in size. In outline:
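Real-time viability: cells seeded at 600 per well together with NanoLuc and cell-permeant prosubstrate, compounds added after 5 h incubation. Luminescence tracked at 0, 8, 16, 24, 32 and 40 h of exposure.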

Assay [16] is described as follows: qHTS assay to identify small molecule agonists of the hypoxia (HIF-1) signaling pathway - cell viability counter screen (AID 1224844; calls by dose curve; note: nearly all actives have a fitted effect of over 50% in size). In outline: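 HRE-bla ME-180 cells in medium with 0.5% dialyzed FBS were preincubated 5 hrs at 37C, exposed to compounds for 17 hrs, then viability was read as CellTiter-Glo luminescence after 30 min at room temperature, in the reporter wells.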

Assay [17] in a line: qHTS assay to identify small molecule agonists of H2AX (AID 1224845; active = well fitted activation curve with a large enough effect in the signal ratio in the repeat runs, not every such curve was filed as active; the % refers to the signal ratio). In outline: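 Phospho-H2AX Ser139 measured by HTRF (ex 320 nm; em 665 and 620 nm) after 24 hr antibody incubation. Compounds, 15 concentrations, 0.76% DMSO, were applied to CHO-K1 cells for 3hr at 37C before lysis.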
The nature of assay [18]: qHTS assay to identify small molecule agonists of H2AX - cell viability counter screen (AID 1224847; calls by dose curve;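 note: wild-type CHO-K1 cells; top concentration of the series differs between compounds; nearly all actives have a fitted effect of over 30% in size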). In outline:
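CHO-K1 wt, 1000 cells/well, o/n 37C; cpds 15 conc, 3 h 37C, 0.76% DMSO; CellTiter-Glo, 30 min RT, luminescence.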

Assay [19] in a line: qHTS RealTime-Glo MT Cell Viability Assay in HEK293 cells - 32 hour (AID 1224868). In outline:
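HEK293 cells were seeded at 600 cells/well together with NanoLuc luciferase and cell-permeant prosubstrate, preincubated 5 h at 37 C/5% CO2, then given compound in DMSO by pintool. Luminescence from viable-cell prosubstrate reduction was read repeatedly over 40 h.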

Assay [20] deals with Nuclear receptor subfamily 1 group I member 3 (Homo sapiens) (UniProt Q14994). Put plainly: qHTS assay to identify small molecule agonists of the constitutive androstane receptor (CAR) signaling pathway (AID 1224839). Note: nearly all actives have a fitted effect of over 15% in size. In a few lines:
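Luminescence read-out (ONE-Glo, 30 min, room temperature) from double-stable HepG2-CYP2B6-hCAR cells exposed 24 h to 15-point compound series in presence of 0.75 uM PK11195 final.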
% is set by controls: 0 for no effect and ±100 for the full control effect.

Sequence of Luciferin 4-monooxygenase (Photinus pyralis) (P08659 whole entry, looked up): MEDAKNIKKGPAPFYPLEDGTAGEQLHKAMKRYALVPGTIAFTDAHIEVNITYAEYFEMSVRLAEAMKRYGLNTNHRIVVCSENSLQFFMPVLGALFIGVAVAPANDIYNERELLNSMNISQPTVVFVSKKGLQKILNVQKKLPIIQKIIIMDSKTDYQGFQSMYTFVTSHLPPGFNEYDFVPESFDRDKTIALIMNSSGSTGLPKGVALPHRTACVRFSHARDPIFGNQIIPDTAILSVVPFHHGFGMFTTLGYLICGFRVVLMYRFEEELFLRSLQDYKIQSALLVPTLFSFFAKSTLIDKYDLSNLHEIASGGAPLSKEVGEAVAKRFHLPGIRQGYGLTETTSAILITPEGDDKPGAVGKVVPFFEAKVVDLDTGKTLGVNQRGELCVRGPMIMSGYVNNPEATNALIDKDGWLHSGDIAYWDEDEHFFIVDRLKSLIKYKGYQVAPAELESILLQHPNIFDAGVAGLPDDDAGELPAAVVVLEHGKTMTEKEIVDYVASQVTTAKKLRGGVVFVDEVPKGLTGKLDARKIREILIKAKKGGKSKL
Sequence of Thyrotropin receptor (Homo sapiens) (P16473 whole entry, looked up): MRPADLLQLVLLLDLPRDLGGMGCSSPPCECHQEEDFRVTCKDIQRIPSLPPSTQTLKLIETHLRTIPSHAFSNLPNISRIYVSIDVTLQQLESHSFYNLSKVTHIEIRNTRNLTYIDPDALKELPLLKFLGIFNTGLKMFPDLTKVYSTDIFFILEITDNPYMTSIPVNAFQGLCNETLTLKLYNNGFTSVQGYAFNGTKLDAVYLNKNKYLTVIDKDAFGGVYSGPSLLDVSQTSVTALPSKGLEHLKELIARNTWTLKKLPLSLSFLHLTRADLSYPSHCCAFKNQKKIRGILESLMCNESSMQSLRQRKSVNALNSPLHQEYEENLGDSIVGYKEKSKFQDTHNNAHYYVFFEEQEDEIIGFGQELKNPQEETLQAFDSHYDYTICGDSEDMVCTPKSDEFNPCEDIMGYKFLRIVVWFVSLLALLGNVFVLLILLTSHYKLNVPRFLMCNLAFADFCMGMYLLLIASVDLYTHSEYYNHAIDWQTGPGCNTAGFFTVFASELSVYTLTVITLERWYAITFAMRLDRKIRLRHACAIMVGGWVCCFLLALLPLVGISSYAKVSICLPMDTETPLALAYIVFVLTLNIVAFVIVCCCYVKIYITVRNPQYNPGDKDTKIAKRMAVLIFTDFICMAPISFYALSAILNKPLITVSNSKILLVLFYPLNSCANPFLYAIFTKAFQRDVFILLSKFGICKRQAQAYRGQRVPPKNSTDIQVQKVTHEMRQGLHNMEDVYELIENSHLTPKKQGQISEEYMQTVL

As to `CC(=O)[C@H]1CC[C@H]2[C@@H]3C[C@H](C)C4=CC(=O)CC[C@]4(C)[C@H]3[C@@H](O)C[C@]12C`, the Potency entry in assay [1], in assay [2], in [3], in assay [4], in assay [5] and in assay [6] was “inactive” each time. Further, the Potency result in [7], in assay [8], in assay [9], in assay [13], in [14] and in assay [15] was “inactive” throughout. Moreover, the compound was called inactive in [10]. Besides, the Potency in [11] is 26.6 µM (active). In addition, in assay [12], the activity change, positive = activation was -35.5% [at 42.5 µM].
As to `CC(C)CCCC(=O)O`, the Potency entry in assay [1], in [2], in assay [3], in assay [4], in [6] and in assay [7] was “inactive” each time. Further, the Potency result in [8], in assay [16], in assay [17], in assay [18], in [11] and in assay [13] was “inactive” each time. The Potency entry in assay [19], in [14] and in [15] was “inactive” each time. Moreover, the compound was called inactive in assay [10]. Besides, in assay [12], the activity change, positive = activation is 0.997%.
In the case of `CC1=CC(O)CC(C)(C)C1` (stereo unspecified), the Potency entry in assay [1], in [2], in assay [3], in assay [4], in assay [6] and in assay [9] was “inactive” in each case. In addition, the Potency result in assay [16], in assay [17], in [18], in assay [13], in assay [19] and in [14] was “inactive” in each case. Besides, the Potency entry in assay [15] was “inactive”. Besides, in assay [10], the result was inactive. Further, the activity change, positive = activation in [12] was 1.93%.
In the case of `CCOC(=O)/C=C/C(=O)O`, the Potency result in [1], in assay [2], in [3], in assay [4], in [5] and in [6] was “inactive” throughout. For the same compound, the Potency entry in [9], in assay [16], in assay [17], in [18], in [13] and in assay [19] was “inactive” in each case. For the same compound, the Potency result in assay [14] and in assay [15] was “inactive” throughout. Moreover, the compound was classed as inactive in [10].
On to `CCCCCCCC/C=C\CCCCCCCC(=O)OC(CO)CO`, for which the Potency entry in [1], in assay [2], in assay [3], in assay [4], in assay [5] and in assay [20] was “inactive” throughout. Further, the Potency entry in assay [18], in [13], in assay [19], in assay [14] and in assay [15] was “inactive” in each case. The call in assay [10] was inactive.
With `O=S1OCCO1`, the Potency result in [1], in assay [2], in [3], in assay [4], in assay [6] and in assay [7] was “inactive” each time. Also, the Potency result in [8], in assay [9], in assay [16], in [17], in [11] and in [13] was “inactive” in each case. Besides, the Potency entry in assay [19], in assay [14] and in [15] was “inactive” throughout. Further, in [10], the compound was called inactive. Also, the activity change, positive = activation in assay [12] was 6.2%.
Consider `Oc1cc(O)c(Cl)cc1Cl`, for which the Potency entry in [1], in [2], in [3], in assay [4], in [5] and in [20] was “inactive” throughout. Also, the Potency entry in assay [7], in assay [8], in assay [9], in assay [18], in [11] and in assay [13] was “inactive” in each case. Moreover, the Potency entry in [19], in assay [14] and in assay [15] was “inactive” throughout. The compound was called inactive in assay [10]. Also, in assay [12], the activity change, positive = activation is -14.1%.
In the case of `C[Si]1(C)O[Si](C)(C)O[Si](C)(C)O1`, the Potency result in assay [1], in assay [2], in [3], in [4], in assay [5] and in assay [20] was “inactive” in each case. Also, the Potency result in assay [7], in assay [8], in assay [9], in [16], in assay [17] and in [18] was “inactive” throughout. Moreover, the Potency entry in assay [11], in assay [13], in assay [19] and in assay [15] was “inactive” in each case. Besides, the compound was classed as inactive in assay [10]. The activity change, positive = activation in assay [12] is -9.67%.
